# Screening data from PubChem.
# Shown are actives, neighbours in structure and some others; about 2% of the full set was active somewhere.
# ABCB6 inh MLPCN = human ABCB6 transporter inhibition; Q9NP58; K562-ABCB6 porphyrin accumulation, flow cytometry, 1 h; stronger effect = lower value; fluorescence ratio to DMSO, % at 10 µM; 360,000 compounds, 0.19% hits;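 active means fluorescence ratio to DMSO below 75%, the collection mean minus 3 SD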;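 further: signal is porphyrin accumulated inside mitochondria; 100% equals median channel fluorescence of DMSO control wells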
# Target sequence (Q9NP58 whole entry, looked up): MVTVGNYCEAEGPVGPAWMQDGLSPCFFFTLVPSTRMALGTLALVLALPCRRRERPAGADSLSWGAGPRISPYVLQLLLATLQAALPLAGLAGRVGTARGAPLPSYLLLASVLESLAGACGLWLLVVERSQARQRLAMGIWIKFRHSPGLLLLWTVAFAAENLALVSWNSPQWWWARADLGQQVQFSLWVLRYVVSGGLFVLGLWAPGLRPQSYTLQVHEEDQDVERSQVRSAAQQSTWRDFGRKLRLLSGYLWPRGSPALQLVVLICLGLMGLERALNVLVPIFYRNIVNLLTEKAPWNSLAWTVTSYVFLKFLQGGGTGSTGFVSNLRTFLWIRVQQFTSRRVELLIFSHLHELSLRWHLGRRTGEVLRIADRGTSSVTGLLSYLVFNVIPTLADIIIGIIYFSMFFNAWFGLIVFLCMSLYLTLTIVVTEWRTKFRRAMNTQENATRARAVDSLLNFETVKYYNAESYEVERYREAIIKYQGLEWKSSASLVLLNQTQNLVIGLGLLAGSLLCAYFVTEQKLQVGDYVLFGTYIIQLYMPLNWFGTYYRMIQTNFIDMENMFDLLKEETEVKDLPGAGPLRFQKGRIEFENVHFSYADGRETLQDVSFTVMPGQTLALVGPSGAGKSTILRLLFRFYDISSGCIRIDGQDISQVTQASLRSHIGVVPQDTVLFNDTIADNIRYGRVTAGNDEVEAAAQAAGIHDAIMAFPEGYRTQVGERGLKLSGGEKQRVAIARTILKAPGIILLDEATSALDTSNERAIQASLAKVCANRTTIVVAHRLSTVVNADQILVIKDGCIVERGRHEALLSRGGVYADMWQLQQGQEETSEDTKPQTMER
# NR1D1 modulator = Rev-erb alpha (human) modulation | P20393 | Rev-erbα–FITC-DNA binding, fluorescence polarization, 90 min | activity, % at 10 µM | 370,000 compounds, 0.79% hits | AID 1259318;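 active means activity above about 14%, limit read from the data; passing the limit was not always enough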;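 further: 0% = DMSO wells with 35 nM protein and 100% = DMSO wells with 750 nM protein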
# Granule exo inh = lytic granule exocytosis inhibition; TALL-104 LAMP-1 surface exposure, flow cytometry; cells stimulated with thapsigargin and PMA; inhibition, % at 10 µM; 360,000 compounds, 0.66% hits; AID 651702;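 active means inhibition above about 55%, limit read from the data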
# VLA-4 inh = inhibition in a human VLA-4 binding assay; P13612; VLA-4 expressing cells, ligand binding flow cytometry; inhibition, % (about 7 µM as worked out from the volumes in the protocol); 330,000 compounds, 0.2% hits; AID 2557; in the data active means inhibition above about 50%
# PG9 Ab binder = PG9 antibody binding by small molecule; TR-FRET gp120-PG9 antibody binding; inhibition, % at 6.7 µM; 360,000 compounds, 0.43% hits; in the data active means inhibition above about 8.5%
# PG9 binder conf = confirmation of small molecules binding HIV-1 gp120 antibody PG9. inhibition, % at 6.7 µM. TR-FRET PG9 antibody binding, biochemical. 1,500 compounds, 90% hits. shares compounds with PG9 Ab binder; in the data active means inhibition above about 9%
# PGV04 counter = binds control antibody PGV04 in PG9 binder counter-screen; shares compounds with PG9 Ab binder; TR-FRET PGV04 antibody-gp120 binding, biochemical; inhibition, % at 6.7 µM; 1,500 compounds, 95% hits; AID 651604; in the data active means inhibition above about 9.5%
# PG9 binder DR = small molecules binding HIV-1 gp120 antibody PG9; shares compounds with PG9 Ab binder; TR-FRET PG9 antibody-gp120 binding inhibition; IC50, µM; 95 tested, under 10 active; in the data active means IC50 below about 10 µM
# PGV04 binding DR = PGV04 binding, dose response counter-screen; shares compounds with PG9 Ab binder; TR-FRET binding to control antibody PGV04; IC50, µM; 95 compounds, 20% hits; AID 651937
# PG126 binding DR = PG126 binding, dose response counter-screen; shares compounds with PG9 Ab binder; TR-FRET binding to antibody PG126, counterscreen; IC50, µM; 95 compounds, 20% hits; AID 651939
# Granule exo CP1 = blocks lytic granule exocytosis | shares compounds with Granule exo inh | TALL-104 cells, LAMP-1 externalization, flow cytometry; stimulated with PMA plus thapsigargin | inhibition, % at 10 µM | 1,500 compounds, 11% hits; in the data active means inhibition above about 60%;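 further: 0% = stimulated vehicle wells and 100% = unstimulated wells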
# Numbers without * were called inactive; i = inactive; ? = inconclusive; nt = no result shown. Unless noted, no stated cut-off is given here; in the data, active means IC50 below about 9 µM; inactive means the rest.
SMILES,ABCB6 inh MLPCN,NR1D1 modulator,Granule exo inh,VLA-4 inh,PG9 Ab binder,PG9 binder conf,PGV04 counter,others
Cc1ccc(NC(=O)Nc2ccc3c(c2)[C@]2(CC(=O)N(CC(C)C)C2c2ccccc2)C(=O)N3C)cc1Cl (stereo partly drawn),nt,4,nt,nt,nt,nt,nt,
CCOC(=O)c1c(NC(=O)C2C3C=CC(CC3)C2C(=O)O)sc(C)c1CC (stereo not drawn),98,3,12,0,8.7*,18*,23*,
CCSc1nnc(NC(=O)C(Cc2ccccc2)n2cccc2)s1 (stereo not drawn),102,13,9,25,10*,21*,21*,PG9 binder DR=>67;PGV04 binding DR=i;PG126 binding DR=>22
COc1ccc(-c2cc(=O)c3cccc(CC(=O)O)c3o2)cc1,nt,4,nt,nt,2,nt,nt,
CC(=O)n1c(-c2ccccc2)c(CO)c2ccccc21,98,1,-3,17,0,nt,nt,
COCCN1Cc2cc(C(=O)OC)c3c(c2C1=O)c1ccccc1n3S(=O)(=O)c1ccc(C)cc1,nt,3,nt,nt,1,nt,nt,
COc1ccc2cc(Br)ccc2c1CC(=O)NC(C)(C)C,102,5,-6,-9,13*,21*,25*,
COc1cccc([C@H]2NC(=O)C/C=C/[C@@H](C)[C@@H](c3cccc(OC)c3)NC(=O)C/C=C/[C@H]2C)c1,nt,-1,nt,nt,nt,nt,nt,
Cc1cccc(-n2c(SCC(N)=O)nc3c(c2=O)C2(CCCC2)Cc2ccccc2-3)c1,97,-3,1,2,19*,20*,25*,
COc1ccccc1C1/C(=C(\O)c2ccc3c(c2)OCCO3)C(=O)C(=O)N1Cc1cccnc1 (stereo not drawn),102,7,0,-47,14*,12*,18*,
Cc1ccc(C(=O)Nc2nnc(NC(=S)Nc3ccccc3)s2)cc1,98,14,1,3,12*,16*,20*,
COC(=O)c1ccc(NC(=O)c2ccc(NC(=O)c3ccco3)cc2)cc1,96,3,-1,-9,19*,17*,11*,PG9 binder DR=i;PGV04 binding DR=>67;PG126 binding DR=>67
Cc1cc(SCC(=O)NC2CCCCC2)nc2ccccc12,99,9,98*,19,18*,22*,27*,Granule exo CP1=-14
COC(=O)[C@]12C[C@H](CC(=O)N3CCN(C(=O)c4ccco4)CC3)C(=O)N(CCC3=CCCCC3)C1=C[C@H](C1CCCC1)O[C@@H]2C,nt,5,nt,nt,nt,nt,nt,
Nn1c(SCc2cccc3ccccc23)nnc1-c1cc(-c2ccc(F)cc2)n[nH]1,nt,2,nt,nt,nt,nt,nt,
O=C(NCc1cccs1)C1CCN(S(=O)(=O)c2cccc3ccccc23)CC1,nt,-8,nt,nt,nt,nt,nt,
CCOc1ccc(C(C)=O)cc1N1C(=O)C2C3C=CC(C3)C2C1=O (stereo not drawn),95,2,-4,5,nt,nt,nt,
O=C(Cn1cnc2c(NCc3ccccc3)ncnc21)NCc1ccc2[nH]ccc2c1,90,4,-1,nt,33*,16*,29*,
CNC(=O)c1ccc(NC(=O)C2CCN(c3ncnc4sc(C)c(C)c34)CC2)cc1,99,-5,-1,-9,18*,14*,18*,
COC(=O)[C@]12C[C@H](CC(=O)NCCc3ccccc3OC)C(=O)N(Cc3ccc(Cl)cc3Cl)C1=C[C@H](C(C)(C)C)O[C@@H]2C,nt,-1,nt,nt,nt,nt,nt,
COc1ccccc1OCCCn1cc(C#N)c2ccccc21,94,0,-1,12,-2,nt,nt,
Cc1cc(C)cc(NC(=O)NCC2CCN(Cc3cc(C)ccc3C)CC2)c1,93,6,46,15,0,nt,nt,
Cc1cccc(C(=O)NCC(=O)OCC(=O)c2ccc(Br)s2)c1,100,6,-3,30,8.8*,14*,21*,
CCSc1nc2cc(OC)c(OC)cc2c(=O)n1CCc1ccccc1,87,4,-1,-12,-3,nt,nt,
COc1ccc(C(=O)NCCN(C)C)c2nc3ccccc3cc12,97,8,73*,nt,23*,20*,18*,PG9 binder DR=>67;PGV04 binding DR=>67;PG126 binding DR=>67;Granule exo CP1=-13
SMILES,ABCB6 inh MLPCN,NR1D1 modulator,Granule exo inh,VLA-4 inh,PG9 Ab binder,PG9 binder conf,PGV04 counter,others
Cc1csc(NC(=O)C(Cc2ccccc2)n2cccc2)n1 (stereo not drawn),99,-5,2,25,1,nt,nt,
Cc1cc(Br)cn2cc(C(=O)O)nc12,96,-1,2,2,16*,21*,26*,
CCn1c(-c2ccsc2)nc2c1c(=O)[nH]c(=O)n2Cc1ccccc1,102,10,-1,3,22*,39*,54*,
CCc1nnc(NC(=O)CSc2nnc(-c3ccccc3O)n2-c2ccc(C)cc2)s1,94,8,8,-21,11*,14*,22*,
COc1cccc(CNS(=O)(=O)c2cc3c(cc2Br)CC(C)N3C(C)=O)c1 (stereo not drawn),nt,-6,nt,nt,nt,nt,nt,
CCC(C)N(C(=O)CSc1nnc(-c2cc(OC)c(OC)c(OC)c2)o1)C(C)CC (stereo not drawn),nt,6,nt,nt,nt,nt,nt,
O=C(Cc1csc(Nc2nc(=S)[nH]c3ccccc23)n1)NCc1ccc(Cl)cc1,106,8,-1,1,nt,nt,nt,
COc1cc(OC)cc(C(=O)NCCNc2nc3cc(C)cc(C)c3cc2C#N)c1,102,0,61*,-3,20*,9.0*,23*,Granule exo CP1=-10
O=C(CSc1nc2ccccc2c(=O)n1CCCN1CCOCC1)Nc1ccc(F)c(Cl)c1,92,-5,-3,-2,-1,nt,nt,
CCn1c(=N)n(CC(=O)c2ccc(Cl)c(Cl)c2)c2ccccc21,100,-4,37,9,-1,nt,nt,
C=CCNC1CCC12CCC(c1ccccc1)CC2 (stereo not drawn),nt,3,nt,nt,nt,nt,nt,
CC1CCC2(CC1)CCC2NCc1ccc(Cl)cc1 (stereo not drawn),nt,5,nt,nt,nt,nt,nt,
Cn1c(C(=O)OCC(=O)NCc2cccs2)cc2sccc21,103,7,4,6,9.6*,17*,27*,
CCOC(=O)[C@@]12CN(C(=O)OC(C)(C)C)CC=C1N(Cc1ccc(OC)cc1)C(=O)[C@H]2CC(=O)NCc1cccc2ccccc12,nt,2,nt,nt,nt,nt,nt,
COc1ccc(C)cc1NC(=O)COC(=O)c1ccc2c(c1)OCO2,?,8,-1,-1,24*,24*,28*,
O=S1(=O)N[C@@H](Cc2ccccc2)COc2cc(N3CCOCC3)ccc21,nt,-8,nt,nt,0,nt,nt,
CCCCC1=CC2=C(c3ccco3)C(=O)C(C)(OC(=O)c3ccc(OC)cc3)C(=O)C2=CN1Cc1ccccc1 (stereo not drawn),107,-5,-2,-46,24*,28*,33*,
